Among the data in PubChem BioAssay AID652245 (The Scripps Research Institute Molecular Screening Center, 2013) are inhibition values, retold here.

By inhibition is commonly meant the relative decrease from the control value, in per cent.

The structures appear in SMILES notation. The campaign covered roughly 1,600 compounds. About 920 (58%) were called active. So high a share suggests a set chosen from earlier hits. Not all results are given here. A number with no mark means an inactive call.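 The calls were made as follows: active = inhibition above the primary screen's cutoff, the mean inhibition of all screened compounds plus 3 SD (cut at about 13% in these data); inactive = the rest.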

The target of this experiment is Galanin receptor type 3 (Homo sapiens) (UniProt O60755). The experiment can be described thus: GalR3 antagonist hit confirmation, cell-based, fluorescence, triplicate (AID 652245).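 Also: 0% = forskolin plus galanin and 100% = forskolin alone with DMSO.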 To be noted: HEK293 GalR3 CNG cAMP biosensor, membrane potential fluorescence; at 3 µM; stronger effect = higher value; challenged with forskolin and galanin at EC90; galR3 fused to GalR1 carboxy tail.
Chain of Galanin receptor type 3 (Homo sapiens) (O60755 1-299 limits assumed): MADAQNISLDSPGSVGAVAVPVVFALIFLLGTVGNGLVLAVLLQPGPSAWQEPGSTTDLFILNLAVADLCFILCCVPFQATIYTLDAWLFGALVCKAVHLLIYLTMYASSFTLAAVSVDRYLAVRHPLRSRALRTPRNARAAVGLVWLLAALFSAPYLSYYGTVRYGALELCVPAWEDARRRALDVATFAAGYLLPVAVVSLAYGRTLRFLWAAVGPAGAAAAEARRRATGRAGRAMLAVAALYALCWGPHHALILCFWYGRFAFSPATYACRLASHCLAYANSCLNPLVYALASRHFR
In the case of `Cn1c(CN2CCOCC2)nc2cc(NC(=O)c3ccc(Cl)cc3)ccc21`, the inhibition was 85.6% (active).
The same measure for `CC(C)[C@@H](C(=O)OCC(=O)c1ccc2c(c1)NC(=O)CO2)N1C(=O)c2ccccc2C1=O`: 8.91%; for `CCOc1ccc(Br)cc1CSC(=N)N`: 56.7% (active); for `COC(=O)c1ccc(/C=N/N2C(C)CCCC2C)cc1` (configuration not stated): 14.9% (active).
Regarding `COc1ccc(-c2csc(-c3cccs3)n2)cc1OC`, the inhibition was -4.97%.
With `CN(Cc1cccnc1)C(=O)c1cc(COc2ccc3ncccc3c2)on1`, the inhibition was 103% (active).
The same measure for `CCNC(=S)Nc1ccc(OC(F)(F)F)cc1`: 18.3% (active); for `O=C(Nc1ccc(CSc2ccccc2)cc1)c1ccc(CN2CCOCC2)cc1`: 113% (active).
As to `CCc1ccc(-c2nc(SCC(=O)NC3CCCC3)n[nH]2)cc1`, the inhibition is 3.25%.
With `COC(=O)c1cccc([N+](=O)[O-])c1CS(=O)(=O)c1ccc(C)cc1`, the inhibition is 4.93%.
For `COc1ccc(NS(=O)(=O)c2ccc(NC(=O)c3ccc(N(C)S(C)(=O)=O)cc3)cc2)cc1` the value was 106% (active); for `CCCn1nc(C(=O)NNC(=O)CSCC(=O)Nc2cc(C)on2)c2ccccc2c1=O`, 3.6%.
`Cn1nccc1C(=O)NC1CCCc2c1cnn2-c1ccc(F)cc1F` (configuration not stated): the inhibition is 114% (active).
Consider `COc1cc2c(cc1OC)C(c1cccc([N+](=O)[O-])c1)=NCC2`, for which the inhibition was 17.9% (active).
For `O=C(NC(Nc1nc2ccc([N+](=O)[O-])cc2s1)(C(F)(F)F)C(F)(F)F)c1ccccc1` the value was 43% (active); for `COc1ccc(OC)c(NC(=O)CSc2nc(N)c(-c3ccccc3)c(=O)[nH]2)c1`, 38% (active); for `Cc1ccc(F)cc1NC(=O)Cc1nn(C)c(=O)c2ccccc12`, 5.03%.
For `COc1ccc(N(C(=O)CNC(=O)c2ccco2)C(C(=O)NCC2CCCO2)c2ccccc2)cc1Cl` (configuration not stated) the value was 0.26%; for `COc1cc(C(=O)Nn2c(O)c(C3=c4ccccc4=NC3=O)sc2=S)ccc1O`, 5.9%; for `CCN1/C(=C\c2ccc3ccccc3[n+]2CC)Sc2cc(C)ccc21`, 55.5% (active).
The same measure for `Cn1cnc([N+](=O)[O-])c1Nc1ccccc1O`: 10.2%; for `CCn1c(-c2cc(OC)ccc2OC)csc1=Nc1c(C)n(C)n(-c2ccccc2)c1=O`: 2.25%; for `CC(CCc1ccccc1)NCC(O)c1cccc([N+](=O)[O-])c1` (configuration not stated): 22.3% (active).
Consider `NC(=O)c1ccc(NC(=O)COC(=O)C(Cc2ccccc2)NC(=O)c2ccccc2)cc1` (configuration not stated), for which the inhibition was 22.3% (active).
In the case of `C=CCC1(CC=C)CCCN1C(=O)c1cc(COc2ccc(-n3cncn3)cc2)on1`, the inhibition is 104% (active).
The same measure for `COCCNC(=O)/C(C#N)=C/c1cccc(OCc2ccccc2)c1`: -3.13%; for `CC1(C)CC(N2CCN(C(c3ccccc3)c3ccccc3)CC2)=CC(=[N+]2CCCCC2)C1`: 45% (active).
For the compound `Cc1ccc(S(=O)(=O)N2CCN(C(=O)COC(=O)c3c(C)cc(C)cc3C)CC2)c(C)c1`, the inhibition was 3.27%.
Take `Nc1nc(NCC(=O)O)nc(N2CCCCCC2)c1[N+](=O)[O-]`: the inhibition was 8.6%.
As to `CCOC(=O)c1cc2n(c1C)-c1ccccc1C2=O`, the inhibition is 3.19%.
For `O=C(Nc1ccccc1Cl)/C(Cl)=C(\Cl)S(=O)c1ccccc1` (configuration not stated) the value was 21.5% (active).
For `O=C(CC1C(=O)NCCN1CC(c1ccccc1)c1ccccc1)NCCc1cn[nH]c1` (configuration not stated) the value was -1.25%; for `COc1ccc(-c2[nH]nc3c2C(c2ccncc2)C(C#N)=C(N)O3)cc1` (configuration not stated), 7.93%; for `COc1cc(NC(=O)c2cc([N+](=O)[O-])ccc2Br)ccc1NC(=O)c1ccco1`, 27.5% (active).
The same measure for `COc1ccc(C(=O)COC(=O)COc2ccc(C)c(C)c2)cc1`: -0.4%; for `CSc1nc(N)c(C#N)c(-c2ccccc2Cl)c1C#N`: 84.8% (active).
In the case of `C[C@@]12C(=O)N(c3cccc(Br)c3)C(=O)N1[C@H](c1ccc(Cl)cc1)[C@@H]1C(=O)N(C3CCCCC3)C(=O)[C@@H]12`, the inhibition is -8.96%.
Regarding `COc1ccc(C2Nc3ccccc3C(=O)N2c2ccc(Cl)cc2)cc1Cn1cc([N+](=O)[O-])cn1` (configuration not stated), the inhibition is 36.9% (active).
The same measure for `CNC(=O)NC(=O)CSc1nnc(-c2ccc(F)cc2)n1CC1CCCO1` (configuration not stated): 22% (active); for `Nc1ncnc2c1ncn2C1OC(CO)CC1O` (configuration not stated): 49.1% (active); for `O=C(/C=C/c1c(F)cccc1Cl)Nc1nn[nH]n1`: 5.44%.
For `C#Cc1ccc(NC(=O)C2(C)CCN2C(=O)Cc2ccc(-c3ccccc3)cc2)cc1` (configuration not stated) the value was 90.1% (active).
For `Cn1c(N)c(C(=O)COC(=O)c2cnc(Cl)c(Cl)c2)c(=O)n(C)c1=O` the value was 15.8% (active); for `Cc1c(Cl)cccc1NC(=O)CSc1ccc(-c2cccnc2)nn1`, -1.99%; for `OC[C@@H]1CN(Cc2ccc(-c3ccccc3)cc2)C[C@H](n2cnc3c(NC4CCCC4)ncnc32)O1`, 92.5% (active).
For `CCN(CC(=O)NCc1ccc(Cl)cc1)C(=O)CSc1ccccc1`, the inhibition is 56.2% (active).
For `CSc1nccc(NC(=O)c2ccc(C(C)(C)C)cc2)n1` the value was 104% (active); for `Cc1c(C=O)c2ccccc2n1CC(=O)O`, -2.92%.
Consider `O=C(CC(O)(C(F)(F)F)C(F)(F)F)Nc1ccc(Cl)c(Cl)c1`, for which the inhibition is 81.5% (active).
The same measure for `CCOc1ccc(C(C)=O)cc1COC(=O)c1cnc(Cl)c(Cl)c1`: 15.3% (active); for `CCOC(=O)c1c(NC(=O)CSc2nccc(=O)[nH]2)sc(C)c1C`: -4.89%.
For `c1ccc(Cc2ccc(OCCn3ccnc3)cc2)cc1` the value was 35.9% (active).
For `CC(C)(CNC(=O)c1ccc(Cl)c(S(=O)(=O)N2CCc3ccccc3C2)c1)N1CCOCC1` the value was 111% (active).
For `CCCCNC(=O)c1ccccc1NC(=O)C1=C(C)OCCS1`, the inhibition was 1.8%.
The same measure for `CCOc1cc(C(=O)N2CCc3cc(OC)c(OC)cc3C2)ccc1OC(F)F`: 6.34%; for `Cc1nc2ccccc2cc1OCc1ccc(F)cc1`: 83.8% (active); for `COc1ccc(C2CC(=O)Nc3sc(=N)c4c(N)c(C#N)c(N)nc4c32)cc1OC` (configuration not stated): 69.2% (active).
For `CC(=O)N1CCCc2cc(S(=O)(=O)N3CCCC(C(=O)N4CCN(c5cccc(Cl)c5)CC4)C3)ccc21` (configuration not stated) the value was 92.5% (active); for `c1coc(CNc2ncnc3ccccc23)c1`, 28.1% (active).
Take `COc1ccc(CCNc2nc3ccc(C)cc3n3cnnc23)cc1OC`: the inhibition is 12.1%.
As for `COCCN1Cc2cccc(C(=O)Nc3ccccc3OC)c2C1=O`, the inhibition is 32.4% (active).
`CCCOc1ccc(Cc2c(Cl)nc(SC)nc2NC)cc1`: the inhibition was 94.2% (active).
With `CSc1nc(N(C)NC(=O)c2cccc(C)c2)c2ccccc2n1`, the inhibition is 6%.
For the compound `COc1cc(Cl)c(C)cc1NC(=O)[C@@H]1CCCN1C(=O)c1cccs1`, the inhibition is 17.8% (active).
For `CC(=O)c1c(C)[nH]c(C(=O)COC(=O)c2cccc(S(=O)(=O)N(C)c3ccccc3)c2)c1C` the value was 82.3% (active).
The same measure for `Nc1nonc1-n1nnc(C(=O)N/N=C/c2cc(Br)ccc2O)c1CSC1=NCCS1`: 63.2% (active).
For `CC(=O)OC(C)C[N+](C)(C)C` (configuration not stated) the value was 78% (active).
